# Rows were chosen to be rich in hits. Some 1.4% of all compounds tested hit in one or more screens of this group.
# N370S GC = inhibits or activates N370S mutant glucocerebrosidase; P04062; N370S GC spleen homogenate, 4MU-glucoside fluorescence; Potency, µM (titrated, usually from 59.4 µM), without a hit: at the top dose activity change, negative = inhibition, most hits filed as inhibitors; actives 0.092% (n = 330,000); AID 2101;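 also: potency is read from the fitted curve at half-maximal effect; 0% = full enzyme activity and -100% = no enzyme basal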
# Pin1 inh = inhibitors of human Pin1; Potency, µM (doses to about 115 µM), for inactives: at the top dose activity, negative = inhibition, actives largely listed as inhibitors; Pin1 FP peptide displacement, HiFluor488, 10 min; actives 0.009% (n = 390,000); Q13526; active = well fitted inhibition curve with a large enough effect in the polarisation, with a control signal flat, not every such curve was filed as active; inconclusive = small, poorly fitted or top-dose-only effect, or effect the other way, or a change in a side signal; inactive = no such curve, though single readings can be large or run the other way; the % refers to the polarisation; also: potency is read from the fitted curve at half-maximal effect; % is scaled to controls: 0 for no effect and ±100 for the full control effect
# Target sequence (Q13526 whole entry, looked up): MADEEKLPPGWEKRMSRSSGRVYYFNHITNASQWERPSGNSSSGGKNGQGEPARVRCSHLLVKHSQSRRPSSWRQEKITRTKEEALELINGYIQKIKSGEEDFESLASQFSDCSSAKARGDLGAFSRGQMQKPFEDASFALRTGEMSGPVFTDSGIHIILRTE
# rTrxR1 inhibitor = blocks rat thioredoxin reductase 1. actives 1% (n = 390,000). recombinant rTrxR1, NADPH fluorescence consumption, selenite substrate. Potency, µM (doses to about 114 µM), for inactives: at the top dose activity change, negative = inhibition, usual class: inhibitors; also: potency is read from the fitted curve at half-maximal effect; % is scaled to controls: 0 for no effect and ±100 for the full control effect; nearly all actives have a fitted effect of over 65% in size
# Target sequence (O89049 whole entry, looked up): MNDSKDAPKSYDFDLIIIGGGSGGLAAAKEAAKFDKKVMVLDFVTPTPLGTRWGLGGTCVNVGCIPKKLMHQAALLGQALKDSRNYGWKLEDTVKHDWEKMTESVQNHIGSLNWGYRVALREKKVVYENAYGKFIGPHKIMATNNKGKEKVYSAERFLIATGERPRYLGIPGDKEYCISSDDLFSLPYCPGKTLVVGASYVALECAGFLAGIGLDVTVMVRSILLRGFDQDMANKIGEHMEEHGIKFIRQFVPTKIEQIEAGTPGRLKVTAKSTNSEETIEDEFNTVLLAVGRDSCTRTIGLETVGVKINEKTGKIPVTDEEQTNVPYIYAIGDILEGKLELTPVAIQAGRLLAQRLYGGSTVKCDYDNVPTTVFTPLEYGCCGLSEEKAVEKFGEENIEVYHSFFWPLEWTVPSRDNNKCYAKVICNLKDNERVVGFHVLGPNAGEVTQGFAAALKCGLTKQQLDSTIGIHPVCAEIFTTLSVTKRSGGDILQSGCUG
#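 Rat TrxR1 (90 nM in the dispensed reagent) was pre-reduced with 400 uM NADPH for 5 min at room temperature, then incubated with compound for 15 min. After 400 uM selenite was added, NADPH fluorescence (Ex 340/Em 450 nm) was followed for 8 min.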
# AT treatment = potential ataxia-telangiectasia treatment | F2112 A-T fibroblasts, KAP-1 phosphorylation AlphaLISA; neocarzinostatin DNA damage 30 min before lysis | Potency, µM (titrated, usually from 57.5 µM), for the others: at the highest dose activation, most hits filed as activators | actives 0.19% (n = 320,000); also: potency is read from the fitted curve at half-maximal effect; % of control where 0% means no effect; nearly all actives have a fitted effect of over 45% in size
#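 ATM-like activity read as KAP-1 phosphorylation via AlphaLISA donor/acceptor antibody pairs after lysis and 6 hr at 25C. Cells were ATM-null patient fibroblasts (F2112, hTERT), dosed 60 min, then exposed to the DSB inducer NCS for 30 min.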
# Akt phos inh = inhibitors of Akt phosphorylation; Neuro2A IGF-stimulated pAkt S473 HTRF, 20 min; active compounds read low; activity change, % for hits at 50 µM; actives 0.32% (n = 360,000); AID 651550; in the data active = activity change below about -80%; inconclusive = mostly about -51% to -80%; also: % is scaled to controls: 0 for no effect and ±100 for the full control effect
#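 Neuro2A cells (4,500/well, DMEM with 0.5% FBS) were treated with compound at a single 50 µM final concentration, stimulated with 6 nM IGF for 20 min at 37 °C, and lysed. Phospho-Akt Ser473 was read by HTRF as 665/615 ratio ×10^4.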
# TrxR1 substrate = is turned over as a substrate by rat TrxR1; actives 0.01% (n = 390,000); AID 588456; Potency, µM (series often up to 114 µM), inactives show at the top dose activity change, negative = substrate turnover; purified TrxR1 substrate turnover, NADPH consumption readout; O89049; also: potency is read from the fitted curve at half-maximal effect; % is scaled to controls: 0 for no effect and ±100 for the full control effect; nearly all actives have a fitted effect of over 50% in size
#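 Rat TrxR1, dispensed at 90 nM, was prereduced with 400 uM NADPH (final) for 5 min at ~22 deg C, then incubated with compound 15 min before 400 uM selenite. A first-read NADPH fluorescence drop versus no-compound background flagged substrates.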
# * = called active by the depositor; i = inactive; ? = inconclusive; nt = no result given; ! = not active in a repeat; [ ] = another dose, or the depositor's remark. Unless noted, calls follow the shape of the dose curve; as a rule, active = well fitted curve in the direction sought with a large enough effect; inconclusive = small, poorly fitted or top-dose-only effect, or another doubt; inactive = no such curve, though single readings can be large; an effect the other way counts as inactive or inconclusive.
SMILES,N370S GC,Pin1 inh,rTrxR1 inhibitor,AT treatment,Akt phos inh,TrxR1 substrate
CCOC(=O)C1C(=O)N(C)C2(C)CC1c1cc(OC)ccc1O2 (configuration not stated),-23%,3%,-16%,8%,i,-13%
NC1(C(=O)O)CCCc2ccc(N(CCCl)CCCl)cc21 (configuration not stated),nt,2%,-54%[57.1 µM],nt,i,11%[57.1 µM]
CCCCC(CC)COC(=O)c1ccc(C(=O)OCC(CC)CCCC)c(C(=O)OCC(CC)CCCC)c1 (configuration not stated),0%,nt,nt,nt,nt,nt
CC1(C)C[C@H]2C=C(C=O)[C@]3(C=O)C[C@]3(C)[C@H]2C1,4%,-6%,-22%,3.5µM*,i,0%
Cc1cc(N2CCCC2)ccc1C=C(C#N)C#N,6%,?,15%[11.4 µM],-4%,i,5%[11.4 µM]
Cc1[nH]c2ccccc2c1P(=S)(c1ccccc1)c1ccccc1,nt,-2%,nt,nt,nt,nt
C=CCN1C(=O)/C(=C/c2ccc(Br)s2)C(=O)NC1=S,-1%,?,6.3µM*,-9%,i,-2%
COc1ccc(/C=C2\C(=O)NC(=S)N(C)C2=O)cc1C,-2%,nt,?,3%,i,-3%[57.1 µM]
CC1(O)CCC2C3CCC4=CC(=O)CCC4=C3C=CC21C (configuration not stated),nt,-3%,-10%[2.29 µM],nt,i,-8%[2.29 µM]
O=C(N/N=C/c1c(O)n(CCC2=CCCCC2)c(=O)[nH]c1=O)c1ccccc1,-19%,2%,-32%,-2%,i,-16%
S=c1[nH]nc(-c2ccccc2)n1CC1CCCO1 (configuration not stated),5%,0%,?,nt,-99%*,-2%
CN(C)c1ccc(C=C2C(=O)NC(=O)NC2=O)cc1,nt,-1%,-8%[2.29 µM],nt,i,2%[57.1 µM]
O=C(Cn1cc(C=C2C(=O)NC(=O)NC2=O)c2ccccc21)NCC1CCCO1 (configuration not stated),2%,10%,16%[0.0914 µM],5%,i,-6%
Cc1ccc(N2C(=O)NC(=O)/C(=C\c3ccoc3)C2=O)cc1,-9%,?,-11%[57.1 µM],12%,i,4%[57.1 µM]
Oc1cccc2cccnc12,0%,1%,13%,-3%,nt,6%
CC(C)C(=O)NC(Oc1ccccc1Cl)C(Cl)(Cl)Cl (configuration not stated),-4%,1%,8.9µM*,-7%,i,-1%[57.1 µM]
O=C1NC(=O)C(=Cc2cccc(OCCOc3ccccc3)c2)C(=O)N1,0%,2%,16µM*,6%,i,1%
C=C1[C@@H](C)[C@H]2[C@H](Cc3ccccc3)NC(=O)[C@]23OC(=O)/C=C/[C@H](O)CCC[C@@H](C)C/C=C/[C@H]3[C@@H]1O,-4%,-8%,50µM*!,nt,i,4%
CC(C)(C)N1C(=O)NC(=O)/C(=C\c2ccc3c(c2)CCN3CCCCl)C1=O,-3%,?,?,24%,i,-5%[57.1 µM]
COc1ccc(N2C(=O)/C(=C/c3ccc(C)o3)C(=O)NC2=S)cc1,-9%,4%,20µM*,9%,i,-16%
CCN1C(=O)/C(=C/c2ccc3c(c2)CCN3CCCCl)C(=O)NC1=S,10%,17%,28µM*,2%,i,-5%
CC(C)c1ccc(N2C(=O)NC(=O)/C(=C/c3cnc(-c4ccccc4)nc3)C2=O)cc1,-6%,?,4µM*,-2%,i,0%
CN1C(=O)/C(=C/c2ccc(Cl)s2)C(=O)NC1=S,-7%,20%,8.9µM*,12%,i,5%
CCCOc1ccc(C(=O)Nc2ccc(-c3cc4ccccc4oc3=O)c(C)c2)cc1,nt,11%,65%,nt,nt,150%
CN(C)c1c([N+](=O)[O-])cc(N2C(=O)C=CC2=O)cc1[N+](=O)[O-],nt,?,2.8µM*,nt,i,0%
SMILES,N370S GC,Pin1 inh,rTrxR1 inhibitor,AT treatment,Akt phos inh,TrxR1 substrate
CC(C)=CCCN1CCC(NC(=O)C(O)(c2ccccc2)C2CCCC2)CC1 (configuration not stated),-8%,nt,nt,nt,nt,nt
COc1ccc(N2C(=O)NC(=O)/C(=C/c3cccc(OC(=O)c4cccs4)c3)C2=O)cc1Cl,3%,26%,10µM*,7%,i,-8%
CCC(C)(C)NC(=O)C(NS(=O)(=O)c1cccs1)c1ccccc1 (configuration not stated),0%,8%,9%,-6%,i,-4%
Cc1coc2c1CCC(C)C2 (configuration not stated),8%,nt,nt,nt,nt,nt
CN1C(=O)/C(=C\c2ccc(N3CCCCC3)o2)C(=O)NC1=S,0%,?,-12%[57.1 µM],-7%,i,17%[57.1 µM]
COC(=O)C1CN(C#N)N(c2ccc(Cl)cc2)C12c1ccccc1-c1ccccc12 (configuration not stated),-1%,?,?,13µM*,i,5%[57.1 µM]
Cc1nccn1-c1c([N+](=O)[O-])c(=O)n(C)c2ccccc12,13%,2%,4%[57.1 µM],3.2µM*,i,0%[57.1 µM]
CCOc1ccc(N2C(=O)NC(=O)/C(=C\c3ccc(N4CCCCC4)o3)C2=O)cc1,7%,?,-26%,7%,i,-22%
ClCC(Cl)Cl,10%,nt,nt,nt,nt,nt
CN1C(=O)C(=Cc2ccc(Sc3ccccc3)o2)C(=O)N(C)C1=O,8%,0%,?,1%,i,6%[57.1 µM]
ClC(Cl)C(Cl)Cl,1%,nt,nt,nt,nt,nt
COc1ccc(C(=O)NCCn2cc(SCc3ccc(C(F)(F)F)cc3)c3ccccc32)cc1OC,nt,?,28%,nt,nt,-5%
ClC1=C(Cl)C2(Cl)C3C(Cl)C=CC3C1(Cl)C2(Cl)Cl (configuration not stated),19%,4%,19%,40µM*,i,5%
COc1cc(C=C2C(=O)NC(=O)NC2=O)ccc1OS(=O)(=O)c1ccccc1[N+](=O)[O-],-2%,-4%,6.3µM*,-4%,i,5%
Cc1ccsc1/C=C1\C(=O)NC(=S)N(C)C1=O,-15%,1%,32µM*,4%,i,7%
O=[N+]([O-])c1cc(C(F)(F)F)c(Cl)c([N+](=O)[O-])c1Nc1ncc(C(F)(F)F)cc1Cl,nt,nt,?,nt,nt,-7%
CCOC(=O)C1OC1(C)c1ccccc1 (configuration not stated),4%,nt,nt,nt,nt,nt
CC1(C)C(C(=O)N2CCN(c3ccc(Cl)cc3)CC2)C1(C)C,-15%,7%,7%,7%,i,-4%
CN(N=O)c1cc(O)ccc1O,-4%,?,0.75µM*,nt,nt,3%[57.1 µM]
O=C1NC(=S)NC(=O)C1=Cc1ccc(OCC(=O)N2CCCC2)cc1,1%,-12%,5.6µM*,-5%,i,-3%
CCOc1ccc(N2C(=O)/C(=C/c3ccc(C)o3)C(=O)NC2=S)cc1,1%,?,25µM*,-15%,i,-3%
